Compound activity as filed in PubChem BioAssay.
Ins promoter up: MIN6 insulin promoter up-regulation; z-score at 5 µM; AID 1625; 190,000 compounds, 0.3% hits; MIN6 insulin promoter-GFP reporter, high-content imaging; stronger effect = higher value;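 active means z-score above 3 at 5 µM with at least 500 cells counted in the well; inconclusive means wells under 500 cells, flagged as cytotoxic or low count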
PERK inh: inhibitors of human PERK kinase; Q9NZJ5; CHO PERK-DD fusion, SEAP luminescence translation reporter; inhibition, % at 5.6 µM; 220,000 compounds, 0.17% hits; AID 1416;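 active means inhibition above the mean inhibition of all tested compounds plus 3 SD, set separately per screening campaign, cut at about 2.9% in these data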;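 further: PERK kinase domain activated by AP20187 dimerizer at 100 nM; 0% = DMSO with dimerizer and 100% = rapamycin at 8.4 µM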
Target sequence (Q9NZJ5 whole entry, looked up, the tested form may be a part): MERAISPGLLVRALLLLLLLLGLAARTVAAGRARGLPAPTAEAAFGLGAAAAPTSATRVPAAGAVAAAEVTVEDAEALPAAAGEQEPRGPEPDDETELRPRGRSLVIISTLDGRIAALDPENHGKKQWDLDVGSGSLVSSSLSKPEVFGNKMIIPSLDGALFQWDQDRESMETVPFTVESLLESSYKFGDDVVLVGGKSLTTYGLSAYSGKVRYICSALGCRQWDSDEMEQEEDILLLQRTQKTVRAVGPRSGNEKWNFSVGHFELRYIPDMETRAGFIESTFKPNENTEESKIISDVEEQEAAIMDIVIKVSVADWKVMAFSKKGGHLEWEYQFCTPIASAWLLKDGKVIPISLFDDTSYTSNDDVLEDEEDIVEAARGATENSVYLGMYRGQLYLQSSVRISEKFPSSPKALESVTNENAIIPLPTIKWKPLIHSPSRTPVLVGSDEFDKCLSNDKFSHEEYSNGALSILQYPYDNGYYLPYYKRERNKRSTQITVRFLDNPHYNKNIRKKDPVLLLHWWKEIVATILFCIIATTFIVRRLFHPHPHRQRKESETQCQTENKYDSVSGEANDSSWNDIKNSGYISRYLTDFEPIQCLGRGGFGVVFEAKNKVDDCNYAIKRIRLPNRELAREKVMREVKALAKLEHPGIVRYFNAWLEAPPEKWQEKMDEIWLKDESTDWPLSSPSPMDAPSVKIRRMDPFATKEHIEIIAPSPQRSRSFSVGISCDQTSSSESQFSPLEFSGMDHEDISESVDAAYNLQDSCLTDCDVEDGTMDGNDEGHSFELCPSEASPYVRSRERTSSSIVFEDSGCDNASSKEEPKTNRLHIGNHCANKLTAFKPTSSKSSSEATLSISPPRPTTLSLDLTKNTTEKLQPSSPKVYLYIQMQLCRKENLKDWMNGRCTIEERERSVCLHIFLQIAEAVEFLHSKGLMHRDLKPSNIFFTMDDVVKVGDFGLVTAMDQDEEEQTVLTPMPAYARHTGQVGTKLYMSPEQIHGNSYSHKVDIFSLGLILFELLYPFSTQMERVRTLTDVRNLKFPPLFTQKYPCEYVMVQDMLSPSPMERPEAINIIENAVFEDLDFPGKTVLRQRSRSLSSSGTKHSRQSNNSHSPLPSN
eIF4E 4G PPI: inhibitors of eIF4E and eIF4G interaction in translation initiation | AID 782 | TR-FRET eIF4E-eIF4GI(517-606) binding, 2 h | inhibition, % at 21.7 µM | P63073+Q04637 | 220,000 compounds, 0.37% hits;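 active means inhibition above about 30%, limit read from the data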;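 further: 0% = full FRET control wells and 100% = background wells lacking eIF4GI fragment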
Autophagy mod: autophagy modulation, high-content screen; 190,000 compounds, 0.98% hits; calls only at 10 µM (by protocol); MEF GFP-LC3 puncta imaging; test concentration mostly 10 µM;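 active means percentage of spot-positive cells more than 3 SD above its plate mean, without a fluorescence outlier flag or 80% toxicity; inconclusive means no clear call, values can overlap the other calls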;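 further: spot-positive cell cutoff set from DMSO-treated cells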
Insulin prom inh: TRM-6 insulin promoter activity inhibition | TRM-6 cells (human fetal islet line), insulin promoter-eGFP reporter, imaging; reporter expression induced with tamoxifen | inhibition, % at 2 µM | 130,000 compounds, 0.9% hits | AID 1273;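 active means inhibition above the mean plus 3 SD, with well images judged a real hit on visual review, cut at about 60% in these data, passing the limit was not always enough; inconclusive means inhibition over the cutoff but images rejected on review; inactive means inhibition not above the cutoff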
Starred values were filed as active, the others as inactive; i = inactive; ? = inconclusive; nt = no result given; + = active, no number; [ ] = remark or other dose. Compounds with a hit are over-represented: about 2% of the library has one in this group of screens.

SMILES | Ins promoter up | PERK inh | eIF4E 4G PPI | Autophagy mod | Insulin prom inh
Cc1cccc(OCC(O)Cn2c(=N)n(CCN3CCCCC3)c3ccccc32)c1 (centres undefined) | -1.2 | -1 | -3 | + | -100
CCN1C(=O)/C(=C2/Sc3ccccc3N2CC)S/C1=N\c1ncn[nH]1 | nt | 0 | 0 | i | nt
CCc1cc2c(NCC3CCCO3)ncnc2s1 (centres undefined) | -1.4 | -1 | 2 | i | 74*
COc1ccc2o/c(=N/NC(=S)Nc3ccccc3)c(C(N)=O)cc2c1 | -0.25 | 1 | 1 | + | nt
CCn1c(C)nc2cc(C(=O)NNC(=O)CCC3CCCCC3)ccc21 | 0.93 | 0 | 1 | i | 13
C/C(=N\NC(=O)C(c1ccccc1)c1ccccc1)c1ccccn1 | -1.4 | 0 | -2 | + | -75
CC(=O)Nc1c(C(=O)N2CCCCCC2)cnn1-c1ccccc1Cl | 1 | 0 | 7 | i | -15
O=C(CSc1ncccn1)NN=C1CCCCCC1 | 0.28 | 1 | 3 | i | 67*
Cc1[nH]nc2ncc(C(=O)c3ccccc3O)cc12 | 0.86 | 0 | -6 | i | 80*
CCCCn1c(Oc2ccc(C(=O)OC)cc2)nc2c1c(=O)n(C)c(=O)n2C | -0.23 | 0 | -2 | + | 52
Cc1ccc(C)c2nc3sc(C(=O)N4CCCc5ccccc54)c(N)c3cc12 | nt | 0 | -3 | + | 10
Cc1ncc(CO)c(/C=N/NC(=O)c2cc3c(s2)CCCC3)c1O | -0.8 | 0 | -2 | i | nt
COc1ccccc1CN1C(=O)[C@@H]2C(CCC(N)=O)NC3(C(=O)Nc4c3ccc(Cl)c4C)[C@@H]2C1=O (some centres undefined) | -0.13 | 1 | -2 | i | 71*
CCOc1cccc(C(=O)Nc2ccc(N(CC)CC)cc2)c1 | -0.56 | 0 | 0 | i | nt
Cc1ccc(NC(=O)CCl)cc1S(=O)(=O)N1CCCCCC1 | 0.01 | 1 | -4 | + | 0
CCn1c(SCCOc2ccc(OC)cc2)nnc1C(CO)NC(=O)c1ccc(OC)cc1 (centres undefined) | nt | -1 | 0 | i | -40
CCOC(=O)N1CCc2c(sc(NC(=O)CN3CCN(C)CC3)c2C(=O)Nc2ccccc2)C1 | 0.05 | 0 | -3 | i | 8
COc1cnc(SCC(=O)O)[nH]c1=O | nt | 1 | 3 | i | -68
Cc1nc(CSc2nnc(C)s2)cs1 | 0.28 | 0 | -1 | i | 62*
O=C(O)c1cccc(N2C(=O)/C(=C/c3ccc(SCc4ccc(Cl)cc4)o3)SC2=S)c1 | 0.49 | 3 | 49* | i | nt
COc1ccc(CC(=O)Nc2ccc(-c3noc(-c4cc(OC)c(OC)c(OC)c4)n3)cc2)cc1 | -0.36 | 0 | 5 | + | -26
Cc1cc2[nH]c3c(c[n+](C)c4ccccc34)c2cc1C | ? | 0 | 12 | + | nt
CC/C(=N/Nc1ccccc1Cl)c1cnnc(-c2ccccc2)n1 | -0.46 | 2 | 2 | i | 50
C/C(=N\Nc1nc(C)c(C)s1)c1ccc([N+](=O)[O-])cc1 | -0.74 | 1 | -5 | i | -78
CCN(CC)CCN1C(=O)c2oc3ccccc3c(=O)c2C1c1ccccc1 (centres undefined) | 3.7* | -1 | -5 | i | 21
SMILES | Ins promoter up | PERK inh | eIF4E 4G PPI | Autophagy mod | Insulin prom inh
Cc1ccc(C)c2[nH]c(=O)c(CN(CC3CCCO3)S(=O)(=O)c3ccc4c(c3)OCCO4)cc12 (centres undefined) | 1.8 | -1 | 6 | + | nt
COC(=O)c1cscc1NC(C)=O | 0.84 | 1 | -1 | i | 75*
C=CCNC(=O)c1onc(CSc2ccc(Cl)cc2)c1C(=O)O | -0.28 | 2 | -4 | i | 35
O=C(NCc1cccnc1)c1cccc(F)c1 | -0.46 | 0 | nt | + | nt
CCN1CCCC1CNc1ncnc2c1[nH]c1ccc(Cl)cc12 (centres undefined) | -2.3 | -2 | 6 | + | 21
C/C=C/C(=O)OCC(=O)Nc1cccc(S(=O)(=O)NC2=NCCCCC2)c1 | -0.91 | 1 | 0 | i | -11
CN1CCc2c(sc(NC(=O)c3cc4cc([N+](=O)[O-])ccc4s3)c2C(N)=O)C1 | ? | 0 | -9 | + | -242
CCOc1ccc(N2C(=O)C3C(c4ccc(O)cc4)NC(CCSC)(C(=O)OC)C3C2=O)cc1 (centres undefined) | 0.12 | 0 | 2 | i | 0
CCN(CC)C(=O)c1ccc(NS(=O)(=O)c2ccccc2)cc1 | -0.13 | 1 | -3 | i | 100*
NC(N)=NS(=O)(=O)c1ccc(N/C=C\C(=O)c2ccncc2)cc1 | nt | 1 | 3 | i | nt
COc1cc(C2C(C#N)=C(N)Oc3cc(N)ccc32)cc(OC)c1OC (centres undefined) | 0.18 | 1 | 5 | + | -23
O=S(=O)([N-]c1nc2ccccc2nc1-[n+]1ccccc1)c1ccccc1 | -0.05 | 1 | 0 | i | nt
COCCCNC(=O)CC(NS(=O)(=O)c1ccc(Cl)cc1)c1ccc(OC)cc1 (centres undefined) | 0.45 | -1 | -8 | i | -61
Cc1ccccc1Cn1cc(NC(=O)c2cc(C3CC3)on2)cn1 | -0.68 | -1 | 0 | nt | nt
Cc1ccc(NC(=O)c2ccc(NCc3ccco3)c([N+](=O)[O-])c2)cc1Cl | -0.1 | 1 | 5 | + | nt
COc1ccc(CC(=O)NNC(=O)CSc2nnc(Cc3ccc(OC)cc3)n2-c2ccccc2)cc1 | nt | 1 | -1 | i | 71*
Clc1ccccc1/C=C/c1nc(-c2cccnc2)no1 | -0.65 | 1 | -1 | nt | nt
c1ccc2c(c1)[nH]c1c(N3CCC4(CC3)OCCO4)ncnc12 | -4.7 | -1 | 0 | i | 0
Cc1cccc(C)c1-n1c(C)nn(Cc2ccc([N+](=O)[O-])cc2)c1=O | 1.5 | 0 | -2 | i | 30
N#C/C(=C\Nc1ccc2cn[nH]c2c1)c1nc(-c2ccccc2)cs1 | -1.9 | 0 | 16 | i | 27
CCC(=O)Nc1nc(-c2ccccc2)ns1 | nt | 0 | -1 | i | 24
CN1CCc2c(sc3c2C(=O)NC(c2ccco2)N3)C1 (centres undefined) | 1.4 | 0 | -1 | i | 0
COc1ccc(N2C(=O)CCC(C(=O)N3CCCCC3)C2c2ccc(OC)c(OC)c2)cc1 (centres undefined) | -0.38 | 1 | 6 | i | 3
CC(C)C1NC(=S)N(C2CCCCC2)C1=O (centres undefined) | 0.79 | 1 | -1 | i | 17
Cc1ccc(C(=O)OCC(=O)NCc2cccs2)c(C)c1 | 0.32 | 2 | 0 | + | nt
SMILES | Ins promoter up | PERK inh | eIF4E 4G PPI | Autophagy mod | Insulin prom inh
Cc1nc2nc(SCC(=O)c3ccc([N+](=O)[O-])cc3)[nH]c2cc1Br | -0.7 | 1 | 3 | i | nt
CN(C)c1ccc(/C=C(/NC(=O)c2ccccc2)C(=O)N/N=C/c2ccc([N+](=O)[O-])c(O)c2)cc1 | 1.4 | -1 | nt | i | 20
Cc1cccc(NC(=O)CNC(=O)COc2ccc(-c3ccc(C#N)cc3)cc2)c1C | -0.3 | 1 | -7 | i | 15
O=C(CSc1ncnc2sc3c(c12)CCCCC3)NCc1ccco1 | 0.18 | -2 | -7 | + | -7
CCCCN(CCCC)S(=O)(=O)c1ccc(NC(=O)Cc2cccs2)cc1 | 0.24 | 0 | -2 | i | 39
O=C(C1CC1)N1N=C(C2CCCCC2)CC1(O)C(F)(F)F (centres undefined) | -1.5 | 0 | 0 | i | nt
